High-throughput results (PubChem)
Only some compounds are listed: those with a hit (about 21% of all), similar ones and a draw of the others.
MRP resist rev: reversal of MRP1-mediated doxorubicin resistance, primary screen, H69AR cells, doxorubicin co-treatment; H69AR cells + 2 uM doxorubicin, CellTiter-Glo, 72 h; differential viability (reversal), % at 10 µM; 85,000 tested, 0.04% active; AID 602, 2007;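 active means viability drop by adding the cancer drug above about 55%, with treated viability meeting a 40% cutoff, limit read from the data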;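 further: viability without doxorubicin minus viability with 2 µM doxorubicin for each compound; larger differential means the compound sensitizes cells more to doxorubicin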
CYP2C9 inh: blockers of cytochrome P450 2C9 activity – biochemical, luminescence, ADME assay, primary screen. CYP2C9 Supersomes, luciferin-H conversion. inhibition, % at 5 µM. 96,000 tested, 20% active;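 active means blocking of liver enzyme CYP2C9 beyond about 50% at 5 µM, limit read from the data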
Target sequence (P11712 whole entry, looked up): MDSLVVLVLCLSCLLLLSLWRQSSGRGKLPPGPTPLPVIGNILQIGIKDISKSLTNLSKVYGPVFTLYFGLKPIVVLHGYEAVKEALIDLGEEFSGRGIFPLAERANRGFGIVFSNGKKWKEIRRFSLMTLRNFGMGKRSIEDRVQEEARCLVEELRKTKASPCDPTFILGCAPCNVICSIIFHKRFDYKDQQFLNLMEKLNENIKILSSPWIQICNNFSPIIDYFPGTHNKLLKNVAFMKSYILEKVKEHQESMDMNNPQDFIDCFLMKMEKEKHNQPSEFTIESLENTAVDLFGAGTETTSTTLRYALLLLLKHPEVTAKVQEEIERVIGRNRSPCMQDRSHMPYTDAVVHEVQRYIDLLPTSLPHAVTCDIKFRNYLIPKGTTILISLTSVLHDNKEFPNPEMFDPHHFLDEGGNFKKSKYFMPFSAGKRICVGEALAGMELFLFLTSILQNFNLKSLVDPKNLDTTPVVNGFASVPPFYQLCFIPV
CYP2C19 inhib: blockers of cytochrome P450 2C19 activity – biochemical, luminescence, ADME assay, primary screen | P33261 | CYP2C19 Supersomes, luciferin-H EGE luminescence, 30 min | inhibition, % at 5 µM | 96,000 tested, 21% active;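 active means CYP2C19 inhibition above a set limit at 5 µM in the primary screen, cut at about 50% in these data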;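 further: plate controls were negative control wells for no effect and 2.5 mM tranylcypromine positive control for full effect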
CYP2C19 act: human CYP2C19 activators, primary screen, biochemical, luminescence; 96,000 tested, under 10 active; activation factor at 5 µM; Cytochrome P450 2C19 (Homo sapiens), P33261; recombinant CYP2C19, luciferin-H EGE luminescence; hits give high values; 0 = fully inhibited enzyme, 1 = untreated enzyme;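 active means activation factor of at least 2 at 5 µM in the primary screen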;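 further: 0 = wells with 2.5 mM tranylcypromine and 1 = vehicle-only wells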
CYP2C9 act: human CYP2C9 activators, primary screen, biochemical, luminescence. recombinant CYP2C9, luciferin-H conversion; hits give high values; factor 1 = untreated enzyme, 0 = blocked. activation factor at 5 µM. AID 1024, 2008. 96,000 tested, 1.4% active;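 active means activation factor of 2 or more for CYP2C9 at a 5 µM dose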;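 further: 0 = sulfaphenazole-blocked wells and 1 = vehicle-only wells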
MRP1 act: H69AR viability gain despite doxorubicin, primary screen, MRP-1 activator project, H69AR cells, CellTiter-Glo; viability rescue; viability increase, % at 10 µM; 140,000 tested, 0.61% active;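 active means viability gain under doxorubicin at or above a set limit, the compound median plus 3 SD, cut at about 4.7% in these data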;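 further: MRP-1 overexpressing cells given doxorubicin 25 µM after compound pretreatment; 18-22 h compound pretreatment then 72 h with doxorubicin before readout; 0% = doxorubicin-only wells and 100% = vehicle-treated cells without doxorubicin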
The depositor's hits bear a star; x = no result given.

SMILES	MRP resist rev	CYP2C9 inh	CYP2C19 inhib	CYP2C19 act	CYP2C9 act	MRP1 act
O=C(O)/C=C/C(=O)NC1CCS(=O)(=O)C1 (stereo not given)	x	x	x	x	x	-1
Cc1ccccc1NS(=O)(=O)c1cc(S(C)(=O)=O)ccc1C	x	x	x	x	x	-1
CNC(=S)N(CCc1ccc(OC)c(OC)c1)Cc1cc2c(C)cc(C)cc2[nH]c1=O	x	x	x	x	x	-1
COC(=O)c1c(NC(=O)CN2CCCC(C)C2)c2c(C)cccc2n1C (stereo not given)	-21	-3	11	0.9	1	-2
Cc1ccc(CNC(=O)c2ccc(Cl)cc2[N+](=O)[O-])cc1	x	-44	18	0.8	1.4	0
CCC(C(=O)Nc1cccc(C(F)(F)F)c1)c1ccccc1 (stereo not given)	x	71*	56*	0.4	0.3	-1
CCOC(=O)c1ccc(NC(=O)CN(c2ccc(C)cc2)S(=O)(=O)c2c(C)n[nH]c2C)cc1	-22	76*	19	0.8	0.2	0
CC(C)N(Cc1nc(-c2ccccc2)no1)C(=O)c1ccc(Br)o1	26	64*	73*	0.3	0.4	-2
Cc1ccc(S(=O)(=O)NCCOC(=O)Nc2sc(=S)n(C)c2C)cc1	-5	-3	73*	0.3	1	-5
CCc1ccc(CNC(=O)CN2C(=O)COc3ccccc32)cc1	6	-62	72*	0.3	1.6	0
Cc1cccc(C)c1-n1nnnc1SCSc1nnnn1-c1c(C)cccc1C	28	77*	33	0.7	0.2	-4
COc1cc(C2CC(=O)c3cnc(NC(=O)COc4ccccc4)nc3C2)cc(OC)c1OC (stereo not given)	1	19	15	0.9	0.8	-1
CCN(Cc1ccncc1)C(=O)C1CCN(S(=O)(=O)c2cccs2)CC1	28	99*	80*	0.2	0	-1
Cc1nn2c(-c3cccc(NC(=O)CSc4nc5ccccc5o4)c3)nnc2c2ccccc12	-12	92*	98*	0	0.1	-1
O=C(NCCc1nc2ccccc2[nH]1)/C(=C/c1ccc2c(c1)OCO2)NC(=O)c1ccc(Cl)cc1Cl	x	x	x	x	x	-3
CCOC(=O)c1[nH]c(C)c(C(=O)Nc2cccc(Cl)c2C)c1C	-17	43	17	0.8	0.6	-5
Cc1cc(Nc2ccccc2)n(-c2ccccc2)n1	6	75*	90*	0.1	0.3	-1
c1ccc(-n2nnnc2Oc2ccc(-n3ccnc3)cc2)cc1	4	99*	100*	0	0	0
N#Cc1nc(COc2ccc(Cl)cc2)oc1N1CCN(Cc2ccccc2)CC1	x	53*	40	0.6	0.5	4.8*
CC1CC(C)CN(c2cc3c(cc2[N+](=O)[O-])C(=O)N(c2ccccc2)C3=O)C1 (stereo not given)	x	x	x	x	x	-1
Cc1ccc(NC(=O)Cc2ccc(F)cc2)cc1	11	18	97*	0	0.8	0
Cc1ccc(S(=O)(=O)Nc2ccccc2C(N)=O)cc1	9	-109	23	0.8	2.1*	-2
O=S(=O)(NCCc1ccccc1)c1ccc(Cl)nc1	x	x	x	x	x	0
O=C(O)C1C(c2ccccc2)C(C(=O)N2CCOCC2)C1c1ccccc1 (stereo not given)	2	4	-10	1.1	1	1
c1ccc2c(-c3nnc(SCc4cn5ccccc5n4)o3)c[nH]c2c1	-20	61*	67*	0.3	0.4	0
SMILES	MRP resist rev	CYP2C9 inh	CYP2C19 inhib	CYP2C19 act	CYP2C9 act	MRP1 act
Cc1ccc(NC(=O)C2CCCN2S(=O)(=O)c2cccc3cccnc23)cc1F (stereo not given)	4	94*	23	0.8	0.1	0
CC(NC(=O)CCNC(=O)c1ccccc1Cl)C1CC2CCC1C2 (stereo not given)	x	x	x	x	x	-2
COC(=O)c1ccc(-c2nc3ccccc3o2)cc1	-3	16	30	0.7	0.8	x
CC(=C\C(=O)O)/C(=C/c1ccc(C)o1)C(=O)O	x	x	x	x	x	-1
Cc1ccc(C(=O)N(Cc2nc(-c3ccc(C)cc3)no2)C(C)C)cc1	6	6	12	0.9	0.9	-1
CCn1ncc(Br)c1C(=O)Nc1ccccc1C(=O)OC	-6	x	x	x	x	x
CC(C)(C)c1ccc(C(=O)N/C(=C\c2cccs2)C(=O)NCc2ccco2)cc1	x	56*	7	0.9	0.4	-2
O=C(O)CSc1nnc(SCc2cccc3ccccc23)s1	9	46	-4	1	0.5	-2
COc1ccc(-c2c3c(nc4sc5c(=O)[nH]c(C)nc5c24)CCC3)cc1	x	57*	-5	1.1	0.4	-3
CCN(CC)S(=O)(=O)c1ccc2c(c1)nc(CCC(=O)Nc1ccc3c(c1)OCO3)n2CC	x	x	x	x	x	-1
CSc1nc(C)cc(SCC(=O)Nc2ccc(Cl)cc2Cl)n1	12	x	x	x	x	-3
COc1ccc(CCNc2oc(COc3ccccc3F)nc2C#N)cc1	1	97*	94*	0.1	0	0
CCOC(CNC(=O)c1cccn2c(=O)c3cc(Cl)ccc3nc12)OCC	-24	66*	22	0.8	0.3	-1
CN(Cc1ccccc1)C(=O)CC(c1ccccc1)c1cc(Cl)ccc1O (stereo not given)	x	76*	32	0.7	0.2	-5
CC(C)Cc1ccc(C(C)C(=O)Nc2nccs2)cc1 (stereo not given)	6	68*	51*	0.5	0.3	-2
OC(COc1ccc2ccccc2c1)CN1CCCC1 (stereo not given)	2	5	-3	1	0.9	-1
CC(=O)NCC(=O)OCC(=O)c1ccc2ccccc2c1	2	3	-2	1	1	-1
CSCc1c(C(=O)NC2CCCc3ccccc32)oc2ccccc12 (stereo not given)	x	55*	-15	1.2	0.4	-1
Cc1ccc(OCC(=O)NCc2cccs2)cc1	x	13	71*	0.3	0.9	-1
O=C(OCC(=O)N1CCCC1)c1ccccc1OCc1ccccc1	7	11	12	0.9	0.9	-2
COc1ccc(NC(=O)COc2ccccc2)c(OC)c1	31	84*	92*	0.1	0.2	0
O=c1c2ccccc2nc(COc2ccccc2)n1/N=C/c1ccco1	-7	79*	62*	0.4	0.2	-1
CC(=O)NC(Cc1ccccc1C)C(=O)NC1CCN(c2ncccc2[N+](=O)[O-])CC1 (stereo not given)	x	x	x	x	x	-1
C=CCOc1c(Cl)cc(/C=N/O)cc1OC	-11	39	98*	0	0.6	-2
O=C(NC1CCCC1)c1ccc(CSc2nc3ccncc3n2Cc2ccc(F)cc2)cc1	x	x	x	x	x	-2
CCOC(=O)C1=C(C)NC(C)=C(C(=O)OCC)C1C(=O)OCC(=O)N1CCc2ccccc2C1	8	79*	56*	0.4	0.2	1
O=C(c1ccc(Br)o1)N(Cc1ccccc1)Cc1ccccc1	x	x	x	x	x	-1
COc1ccc2cc(CN(CC3CCCO3)S(=O)(=O)c3ccccc3)c(=O)[nH]c2c1 (stereo not given)	-11	86*	-17	1.2	0.1	-3
